Pf apPOL inh: Pf-apPOL DNA polymerase inhibition. Recombinant Pf-apPOL, molecular beacon fluorescence, 1.5 h. inhibition, % at 10 µM. 210,000 compounds, 0.25% hits. AID 1794808
mHTT-CaM PPI inh: disrupts binding of mutant huntingtin to calmodulin; P42858; inhibition, % at 15 µM; AlphaScreen His-mHTT/GST-CaM binding, luminescence; 190,000 compounds, 3.6% hits
Each line names hits and unclear results; the compound was inactive in the other large screens; ! = a repeat was not active. An excerpt weighted towards active compounds, which were near 3.5% of everything screened. Cut-off read from the data, not from the text of the source: active = inhibition above about 50%; inactive = the rest.

Cc1ccc(C)c(N2CCN(C(=O)c3cc(C)n4nccc4n3)CC2)c1	none
COc1cc(/C=C2/C(=O)N(c3ccccc3)N=C2C)c([N+](=O)[O-])cc1OC	none
O=C(NCc1ccco1)Nc1ccc2snnc2c1	none
CCOCCCNC(=O)c1ccc(-n2nnc3ccccc3c2=O)cc1	none
Cc1ccc(O)c(-c2cc(-c3ccccc3)n[nH]2)c1	mHTT-CaM PPI inh 74
Cc1c(Cc2ccccc2)sc(NC(=O)C(F)(F)F)c1C(N)=O	none
CCc1nc2c(NC(=O)CCOC)cccn2n1	none
Oc1c(I)cc(I)cc1C=NCCNc1ccccc1	none (no result: mHTT-CaM PPI inh)
O=C(c1ccc(OCC2CCN(C(=O)c3ccc(F)cc3F)CC2)cc1)N1CCCCC1	none
O=C(Nc1ccccc1[N+](=O)[O-])c1ccc(Br)c(S(=O)(=O)Nc2ccccc2)c1	none
N#CC1=C(N)Oc2n[nH]c(-c3ccc4c(c3)OCO4)c2C1c1ccc(Cl)cc1 (configuration not stated)	mHTT-CaM PPI inh 81.0
CC1CCN(S(=O)(=O)N2CCCC(C(=O)NC(C)C)C2)CC1 (configuration not stated)	Pf apPOL inh 95
COc1cccc(N(C(C)=O)C2=C(N3CCCC3)C(=O)c3ccccc3C2=O)c1	mHTT-CaM PPI inh 98.6
CC(C)NC(=O)c1nnn(-c2ccc(F)cc2)c1-c1ccncc1	none
CC(C)N1C(=O)c2cccnc2Sc2cc(C(=O)N3CCCN(C)CC3)ccc21	none
O=C(Nc1ccccc1C(F)(F)F)c1c(O)c2cccc3c2n(c1=O)CCC3	none
COc1cccc(CC(=O)N2CCC3(CC2)Nc2cc(OC)ccc2-n2cccc23)c1	mHTT-CaM PPI inh 92
CC1(C)C2CCC1(C)C(OCC(O)CN1CCCCC1)C2 (configuration not stated)	none
CC(C)CC(=O)N1CCN(CC2CC=CCC2)CC1 (configuration not stated)	Pf apPOL inh 91
CC(=O)N1CCC2(CC1)N=C(c1ccc(F)cc1)CC(c1cc(Cl)ccc1O)N2 (configuration not stated)	none
COc1ccccc1CNC(=O)CN(C)S(=O)(=O)c1ccc2[nH]c3c(c2c1)CCCC3	mHTT-CaM PPI inh 57.8
CN(CC(=O)N1CCN(c2ccc(F)cc2)CC1)S(=O)(=O)c1ccc(Cl)cc1	none
O=C(NCc1ccc(C(F)(F)F)cc1)C1CCN(c2cncnc2N2CCCC2)CC1	mHTT-CaM PPI inh 83
Nc1ncc(C2=C(Cl)C(O)C(Cl)=C(Cl)C2O)s1 (configuration not stated)	mHTT-CaM PPI inh 100
O=c1cc(-c2ccc(F)cc2)ncn1CCNS(=O)(=O)c1ccc2c(c1)OCCO2	none
Cc1cccc(NS(=O)(=O)CC23CCC(CC2=O)C3(C)C)c1 (configuration not stated)	none
COCCCNC(=O)c1ccc2nc(-c3cccs3)c(-c3cccs3)nc2c1	none
O=C(C1CCN(c2cnn(Cc3ccccc3)c(=O)c2)CC1)N1CCc2ccccc2C1	none
N#C/C(=C\c1ccc(-c2ccccc2[N+](=O)[O-])o1)c1nn(CCO)c(N)c1C#N	mHTT-CaM PPI inh 72.4
Cn1c(N2CCC(C(=O)N3CCN(Cc4ccccc4)CC3)CC2)cc(=O)n(C)c1=O	none
COc1ccc(C)cc1NC(=O)N1CC2CCCN2c2ccccc21 (configuration not stated)	mHTT-CaM PPI inh 83
CC(Cl)C(=O)Nc1c(Cc2ccccc2)nc2ccccn12 (configuration not stated)	Pf apPOL inh 72
O=C(Cc1cccc(F)c1)N1CCCC(COc2ccc(C(=O)N3CCCC3)cc2)C1 (configuration not stated)	none
O=C(Nc1nc2c(s1)CN(C(=O)COc1ccccc1)CC2)c1cnccn1	none
COc1ccc(-c2cc(C(=O)N3CCCC3c3c(C)noc3C)no2)cc1 (configuration not stated)	none
CCCc1cc(C2CCCN2Cc2ccc(O)c(OCC)c2)no1 (configuration not stated)	none
COc1cc(/C=C2\SC(=O)N(c3ccccc3)C2=O)cc(Br)c1O	none
O=C(O)c1cc(-n2cccc2)ccc1Cl	mHTT-CaM PPI inh 72
NNc1ncnc2sc3c(c12)CCN(Cc1ccccc1)C3	mHTT-CaM PPI inh 90
CC(=O)Nc1ccc(C(=O)NCC#CCN2CCc3ccccc3C2)cc1	none
COc1ccc(OC)c(NC(=O)c2cc3ccc(O)cc3oc2=Nc2ccc(C(=O)O)cc2)c1	none
COc1cccc(C2NC(=O)N(C)C3=C2C(=O)N(CCC(C)C)C3)c1 (configuration not stated)	none
CN(C)c1ccc(/C=C2\C(=O)NN(c3ccc(F)c(Cl)c3)C2=O)cc1Br	none
COc1ccc(NCC(O)Cn2c(C)c(C)c3ccccc32)c(OC)c1 (configuration not stated)	mHTT-CaM PPI inh 74
COc1ccccc1NC(=O)C1CC(=O)OC12CCCCC2 (configuration not stated)	none
CN1CCCc2cc(C(CNC(=O)Cc3cccs3)N3CCOCC3)ccc21 (configuration not stated)	none
CCOc1ccccc1N1CCN(Cc2cc3c(cc2[N+](=O)[O-])OCO3)CC1	mHTT-CaM PPI inh 51
COc1cccc(/C=C2\N=C(c3cccc(OC)c3)OC2=O)c1	none
CC(C)c1ccc(-n2ccnc(NC(=O)c3ccccn3)c2=O)cc1	mHTT-CaM PPI inh 91
COc1ccccc1C(NC(C)=O)c1cc([N+](=O)[O-])c2cccnc2c1O (configuration not stated)	mHTT-CaM PPI inh 100
CN(Cc1ccccc1F)c1cc2c(c3c1ccn3C)C1CCC2C1 (configuration not stated)	mHTT-CaM PPI inh 56
COc1ccc(NC(=O)N2CCCC2c2ccccc2Cl)c(OC)c1 (configuration not stated)	none
CC1(C)CC(=O)C2=C(C1)N=C1c3ccccc3C(=O)C1C2c1ccc2c(c1)OCO2 (configuration not stated)	none
Fc1ccc([C@@H]2Nc3c(F)cccc3[C@@H]3C=CC[C@@H]32)cc1	none (no result: Pf apPOL inh)
C=CCOc1ccc(-c2nc(C(=O)N3CCOCC3)cs2)cc1	none
COc1ccc(-c2ccc(N(C)C)cc2)cc1[C@H]1[C@@H]2C=CCC[C@@]2(C)C(=O)N1Cc1ccccc1	mHTT-CaM PPI inh 73
Nc1c(S(=O)(=O)O)cc(Nc2ccccc2)c2c1C(=O)c1ccccc1C2=O	mHTT-CaM PPI inh 98.0
O=C(O)c1nccnc1C(=O)Nc1cc([N+](=O)[O-])ccc1O	none
Nc1ccc2nc(Cc3nc4ccc(N)cc4[nH]3)[nH]c2c1	mHTT-CaM PPI inh 79
Cc1ccc(C(C)NC(=O)C2CCN(Cc3cn(C)c4ccccc34)CC2)cc1 (configuration not stated)	none
Cc1ccc(C)n1-c1ccc(Cl)c(O)c1	mHTT-CaM PPI inh 96
COc1cc(C(CCN2CCCC2)c2c(OC)cc(OC)c3c(C)cc(=O)oc23)cc(OC)c1OC (configuration not stated)	none
COc1ccc(-c2nc3cc(C)c(C)cc3[nH]c2=O)cc1	none
CCSc1ccsc1C1C(C#N)=C(N)N(c2cccc([N+](=O)[O-])c2)C2=C1C(=O)CCC2 (configuration not stated)	none
CCSc1nnc(NC(=O)c2ccc(N3CCCC3)nn2)s1	none
O=C(Cc1ccccc1F)N1CCc2[nH]cnc2C1c1ccccc1 (configuration not stated)	none
C[C@@]12CCC=C[C@H]1[C@H](c1ccc3ccccc3c1)N(Cc1ccccc1)C2=O	mHTT-CaM PPI inh 82
c1ccc2c3c([nH]c2c1)CCCCCC3	none (no result: mHTT-CaM PPI inh)
Cc1cc(C(=O)Nc2c(F)c(F)c(F)c(F)c2F)ccc1[N+](=O)[O-]	none
COCCn1cc2c3c(cccc31)CN(C(=O)COc1ccccc1)CC2	mHTT-CaM PPI inh 55
Cc1c(Cl)cccc1S(=O)(=O)NCC(O)c1ccc(C(F)(F)F)cc1 (configuration not stated)	mHTT-CaM PPI inh 68
COc1cc(C2C3=C(CCCC3=O)NC3=C2C(=O)c2ccccc23)ccc1O (configuration not stated)	none

Screening results (PubChem BioAssay)
